Residue numbers refer to the chain shown, from its start. Over roughly 5,800 sequences, “enrichment r” has its median near 0.68; the highest 2% begin near 11. This is one part of a sample in which the highest values are shown more often than they occur.

B1: chrX:133301433:133301604:-|3pUTR|ENSG00000076716|msi1|total|mutant (ssRNA)
RNA: GGGAGUUCUACAGUCCGACGAUCUUGUUUUUCUUGGGGGAUGGGGUGGGGUGGGAGCCGGCCGAGCUGAGAAUACUACAUCUCCGUGGUGACCUUCCGCCACGUGGGUGAAGUGGCAAAGGCCAUGGCCAUAUCUGUUGUCCCCAACAGAGGAUUGAGCAUCA
B2: chr21:44851366:44851434:-|CDS_3pUTR|ENSG00000183255|msi1_unk|total|mutant (ssRNA)
RNA: GGGAGUUCUACAGUCCGACGAUCAGGACAGUCCUCUCGUCUUGCAGACUGGUGACCUUCUAUUCCCUGUUCAUCUCUGUUUCCCGAUUCCGUCACUUGAAAUAAGAAAUCUUUGGGGUUUGGGCUUUUUUAUACUCUUCUCAGCAACAGAGGAUUGAGCAUCA
B3: ENSG00000142192:stop:overlap|stop_codon|ENSG00000142192|stop_codon|NA|stop_codon (ssRNA)
RNA: GGGAGUUCUACAGUCCGACGAUCAGAUGCAGCAGAACGGCUACGAAAAUCCAACCUACAAGUUCUUUGAGCAGAUGCAGAACUAGACCCCCGCCACAGCAGCCUCUGAAGUUGGACAGCAAAACCAUUGCUUCACUACCCAUCCAACAGAGGAUUGAGCAUCA
B4: chr1:13115521:13116400:-|CDS|ENSG00000275774|control|control|control (ssRNA)
RNA: GGGAGUUCUACAGUCCGACGAUCGAACAGAGCAAACAAGAGGUAGAGGUGAAAAAUGCUAAGUCAGAAGAGGAGCAGAGCAGUAGCUCCAUGAAGAAAGAUGAGACUCAUGUAAAGAUGGAGUCUGAGGGGGGUGCAGAAGACCAACAGAGGAUUGAGCAUCA
B5: ENSG00000070961:be:win_5251|3pUTR|ENSG00000070961|bound_else_gene|NA|bound_elsewhere_windowed (ssRNA)
RNA: GGGAGUUCUACAGUCCGACGAUCUGGAUUCUUUAGCUCUCUUUUUCUUUCCUUCAUCUACCUUCUUCUCUUUUUUGCCUCUGUCUUUACCCUUUAGAAACUGGCAUGUGUUAGGGCCCAGAUUUCACCAGAUACACAAUCCUCCAACAGAGGAUUGAGCAUCA
B6: ENSG00000198589:be:win_6101|CDS|ENSG00000198589|bound_else_gene|NA|bound_elsewhere_windowed (ssRNA)
RNA: GGGAGUUCUACAGUCCGACGAUCUAGGAAAUCAGAACUCAGAAAACGAGAUCCUCCUGGAAGGCGAUGAUGAUACUCUGUCAUCCGUGGAUGAGAAAGAUUUAGAGAAUCUUGCCGGUCCUGUUAGCCUGAGCACACCAGCUCCAACAGAGGAUUGAGCAUCA
B7: ENSG00000227500:stop:overlap|stop_codon|ENSG00000227500|stop_codon|NA|stop_codon (ssRNA)
RNA: GGGAGUUCUACAGUCCGACGAUCGCAACAGCCUGCCCGAGUACCCCACUGUGCCCAGCUACCCGGGCAGUGGCCAGUGGCCUUAGAGGGAGCCUGCCCUGCCCCCACCGCCCACCACCUCCUCCCCUUCAUUCCUGCUGCUACCAACAGAGGAUUGAGCAUCA
B8: chr19:57593639:57593745:+|3pUTR|ENSG00000171649|unk|FALSE|unique (ssRNA)
RNA: GGGAGUUCUACAGUCCGACGAUCUGAACCUUCUUAUUUCUCUACAUUCUUGCCAUACUUGGUAUGGUUAGUCUUUUUAAUUUUAGUUGUUUUAAUAGCUGUAUAAUAGCAUCUGUCUGUGAUUUUAUUGCAUUUUUCUGGUAUCAACAGAGGAUUGAGCAUCA
B9: chr2:216672374:216672548:-|3pUTR|ENSG00000115461|msi1|FALSE|unique (ssRNA)
RNA: GGGAGUUCUACAGUCCGACGAUCUUUUUCUUUUUUUUUUUGAAGACAGCAAUAACCACAGUACAUAUUACUGUAGUUCUCUAUAGUUUUACAUACAUUCAUACCAUAACUCUGUUCUCUCCUCUUUUUUGUUUUCAACUUUAACAACAGAGGAUUGAGCAUCA
B10: chr2:171983412:171983537:+|3pUTR|ENSG00000128708|unk|FALSE|unique (ssRNA)
RNA: GGGAGUUCUACAGUCCGACGAUCUGAUGACUUUAAUUUUAAAAUCUUGUGACAUUUUGCUUAUACUAAAAGUUAUCUAUCUUUAGUUGAAUAUUUUCUUUUGGAGAGAUUGUAUAUUUUAAAAUACUGUUUAGAGUUUAUGAGCAACAGAGGAUUGAGCAUCA
B11: chr19:57593639:57593745:+|3pUTR|ENSG00000171649|unk|total|mutant (ssRNA)
RNA: B8 RNA with U68C, A69C, U83C, A84C, U95C, A96C, U106C, A107C
B12: chr20:3963869:3963970:-|CDS|ENSG00000101236|unk|total|mutant (ssRNA)
RNA: GGGAGUUCUACAGUCCGACGAUCAAUCUGCCUCUCAACAUAUAUAUUGUGGUUUUUGGUACUGCUAUAUUUGUCUUCAUCCUCCGUUUACUCUUCUGUUGCUACUUGAUCCGGUAACCAAUUUUCAUUCUAUGUUACUUCAAACAACAGAGGAUUGAGCAUCA
B13: chr2:216672374:216672548:-|3pUTR|ENSG00000115461|msi1|total|mutant (ssRNA)
RNA: B9 RNA with U73C, A74C, U83C, A84C
B14: chr8:73046310:73046411:+|3pUTR|ENSG00000147601|msi1|FALSE|unique (ssRNA)
RNA: GGGAGUUCUACAGUCCGACGAUCUUGUAUUCUUUAAGAACCUUAUUUUGAUAAAAUGUAAAUUUGUUGAACCCUGCCACAUUUAGUAUCCCCACCCCCAAAUCCUGUUCCAAUGAAAAAAUUAAAACCUGAUACGAAAAAAAACAACAGAGGAUUGAGCAUCA
B15: chr2:96301550:96301651:-|CDS|ENSG00000144028|msi1|FALSE|unique (ssRNA)
RNA: GGGAGUUCUACAGUCCGACGAUCAAGGCGAAAGGAGAUUGACCUGCUGCUGGGUCAAACAGAUGAUACCAGAUACCAUGUGCUAGUGAACCUGGGCAAAAAGAUCACAGACUAUGGUGGAGAUAAGGAAAUCCAAAAUAUGGGCAACAGAGGAUUGAGCAUCA
B16: chr7:76302746:76302847:+|CDS|ENSG00000106211|unk|total|mutant (ssRNA)
RNA: GGGAGUUCUACAGUCCGACGAUCGUCCCCUUCUCGCUCCUGCGGGGCCCCAGCUGGGACCCCUUCCGCGACUGGUACCCGCACCGCCGCCUCUUCGACCAGGCCUUCGGGCUGCCCCGGCUGCCGGAGGAGUGGUCGCAGUGGCAACAGAGGAUUGAGCAUCA
B17: chr7:56101660:56101848:-|3pUTR|ENSG00000106153|msi1|total|mutant (ssRNA)
RNA: GGGAGUUCUACAGUCCGACGAUCUGGAGAGAUGGAAAAUCAGCUCUCAUAACUAAGUUAAUUCCGUAUAAAAACCGAAUUGACCGUGAGGGUAUAAAGUGUAACCAUCAGUUAAACCUCUCCUGUCAUUCCUGGCUUCCUUGCCAACAGAGGAUUGAGCAUCA
B18: chr11:2928445:2928542:-|3pUTR|ENSG00000181649|msi1_unk|FALSE|overlapping (ssRNA)
RNA: GGGAGUUCUACAGUCCGACGAUCAUUGGACUAUCUAAUAUCUAUGUAUUUAUUUCGCUGGUUCUUUGUAGUCACAUAUUUUAUAGUCUUAAUAUCUUGUUUUUGCAUCACUGUGCCCAUUGCAAAUAAAUCACUUGGCCAGUUCAACAGAGGAUUGAGCAUCA
B19: ENSG00000070961:be:win_1401|CDS|ENSG00000070961|bound_else_gene|NA|bound_elsewhere_windowed (ssRNA)
RNA: GGGAGUUCUACAGUCCGACGAUCAAAUGCUACAGCUAUUUGUUCAGAUAAAACAGGAACUUUGACAAUGAACAGAAUGACAGUCGUUCAAGCUUACAUAAAUGAAAAACAUUAUAAAAAGGUUCCUGAACCAGAAGCUAUUCCCAACAGAGGAUUGAGCAUCA
B20: chr1:52238154:52238269:+|CDS|ENSG00000157077|unk|total|mutant (ssRNA)
RNA: GGGAGUUCUACAGUCCGACGAUCUCUGACCGUCCCGCCAGUGUCUGUUCCCCUUCACAAUUAAAGGAUGACGGAAGUACCGGCCGAGACCCCUCCAUGUCUGCGAUUACAAGUUUAACGGUUGAUUCAGUAAUCUCAUCCCAGCAACAGAGGAUUGAGCAUCA
B21: chr2:88557131:88557241:-|3pUTR|ENSG00000172071|msi1|total|mutant (ssRNA)
RNA: GGGAGUUCUACAGUCCGACGAUCGAGGACAAGCCGCACAAACUGUAUAACGGUUUAUGUCCGCCGUUUUACCGUCCUAUUUGCCGCAUUCAACCGCUUUAUUCCUCCGAUGGUUCCCGGGUGGGUUUACAGCUUUUUGUACUUCAACAGAGGAUUGAGCAUCA
B22: ENSG00000066933:stop:overlap|stop_codon|ENSG00000066933|stop_codon|NA|stop_codon (ssRNA)
RNA: GGGAGUUCUACAGUCCGACGAUCAUAGCUCAGAGAAUUUGAAUAUGGAGUCUGAAUAUGCUAUCUCUGAGAAAUCAGAAGCUUAGCCCUUAGCUCCCUGAAGACAGCUGGCAAGUCUGAACCUUCCAGCAAGUUGCGAAAGCACAACAGAGGAUUGAGCAUCA
B23: ENSG00000112365:stop:overlap|stop_codon|ENSG00000112365|stop_codon|NA|stop_codon (ssRNA)
RNA: GGGAGUUCUACAGUCCGACGAUCUCUACACACUGGCAAGAAGCCUUUCUCCUGCCCUGAGUGUAACUUACAGUUUGCUCGCUUAGACAACUUGAAGGCUCACUUGAAAAUUCAUAGCAAGGAGAAGCAUGCUUCAGAUGCCAGCAACAGAGGAUUGAGCAUCA
B24: ENSG00000107863:be:win_3701|CDS|ENSG00000107863|bound_else_gene|NA|bound_elsewhere_windowed (ssRNA)
RNA: GGGAGUUCUACAGUCCGACGAUCUCUUCACAAAUGAUAAAUAUGCUGAUUUUAUUGAAGCCAAUCGUAAAGAAGAUCCUCUAGAUCGUCUGAAAACAUUAAAAAGACUAAUUCACGAUUUGCCUGAACAUCAUUAUGAAACACCAACAGAGGAUUGAGCAUCA
B25: chr5:43486917:43487111:-|CDS|ENSG00000172244|control|control|control (ssRNA)
RNA: GGGAGUUCUACAGUCCGACGAUCUUAUAAACCAGGAUCUUCAGAAACCUUGCUAGGAGAAGUUAAUGAAAAUAGAGUAUCAAUAGCAUUGAAAAAAACCUCUGAAAUCCUUCACGAUAUUGACUGUCUUCUAUCAAACUCUAACAACAGAGGAUUGAGCAUCA
B26: chr10:30820206:30820444:-|three_prime_utr|ENSG00000183621|control|control|control (ssRNA)
RNA: GGGAGUUCUACAGUCCGACGAUCCUUAUCUAAUCUCCAAAUGAAGAAUGGGCCCAUCUGACAUAUCCUAUGAGCACAAAGCUUAGGGGACUCUUCACCGAAACCUAGACAAAUAUUUGAAUGCAUUUUUUUUUUUUUUUUUUGCAACAGAGGAUUGAGCAUCA
B27: chr8:65707876:65707977:+|CDS|ENSG00000066855|unk|FALSE|unique (ssRNA)
RNA: GGGAGUUCUACAGUCCGACGAUCCCUGCUGCCCUCAUAGCAGAGGCUCUGAAAAAGAAAUUUGCUUAUCGGUAUCGAAGUGAUAGCCAAGAUGAAGUUGAAAAAGGAAUUCCAAAGUCUGAAUCAGAGGCCACCUCAGAGAGACAACAGAGGAUUGAGCAUCA

The assay deals with T1, UNK ZnF1-6 (called full-length) (human, UniProt Q9C0B0 30-357).
T1 sequence: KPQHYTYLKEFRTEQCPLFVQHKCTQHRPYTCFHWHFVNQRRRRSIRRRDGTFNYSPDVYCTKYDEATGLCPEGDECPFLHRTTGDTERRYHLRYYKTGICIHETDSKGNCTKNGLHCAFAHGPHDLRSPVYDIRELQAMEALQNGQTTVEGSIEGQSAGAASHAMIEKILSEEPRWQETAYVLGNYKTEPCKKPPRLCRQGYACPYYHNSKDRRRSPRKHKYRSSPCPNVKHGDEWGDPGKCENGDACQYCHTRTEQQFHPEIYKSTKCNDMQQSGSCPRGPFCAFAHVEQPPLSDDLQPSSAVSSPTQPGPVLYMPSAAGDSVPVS
Nature of the assay: nsRBNS (natural sequence RNA bind-n-seq); RBNS binding buffer (assumed for nsRBNS): 25 mM Tris pH 7.5, 150 mM KCl, 3 mM MgCl2, 0.01% Triton X-100, 500 ug/ml BSA, 20 U/ml SUPERase-In, 4 C; UNK is unkempt and MSI1 is Musashi-1; names of the RNAs are library labels; protein concentration not given here; high values mean tight binding.
B1 registered a binding signal of 1.2 enrichment R.
Consider B2, for which the binding signal is 0.43 enrichment R.
The result for B3 reads 0.618 enrichment R.
B4 returned a binding signal of 0.882 enrichment R.
With B5, the binding signal came to 1.45 enrichment R.
B6 returned a binding signal of 0.619 enrichment R.
Take B7: the binding signal is 0.868 enrichment R.
B8 showed a binding signal of 122 enrichment R.
The molecule B9 came in with a binding signal of 12.2 enrichment R.
B10 came in with a binding signal of 4.24 enrichment R.
For the molecule B11, the binding signal worked out at 1.21 enrichment R.
Regarding B12, the binding signal was 0.575 enrichment R.
The result for B13 reads 1.89 enrichment R.
As to B14, the binding signal stood at 2.26 enrichment R.
Molecule B15 showed a binding signal of 0.578 enrichment R.
B16 came in with a binding signal of 2.16 enrichment R.
With B17, the binding signal amounted to 0.253 enrichment R.
Regarding B18, the binding signal is 5.74 enrichment R.
As to B19, the binding signal was 0.274 enrichment R.
For the molecule B20, the binding signal was determined as 0.482 enrichment R.
Molecule B21 gave a binding signal of 0.471 enrichment R.
The molecule B22 came in with a binding signal of 15.4 enrichment R.
Molecule B23 came in with a binding signal of 0.948 enrichment R.
For the molecule B24, the binding signal came to 0.382 enrichment R.
The result for B25 reads 0.69 enrichment R.
The same measure for B26: 27.7 enrichment R.
The result for B27 reads 0.424 enrichment R.

The values above are taken from PMC12136788.
